Reference: PubChem BioAssay AID1159580 (chemical genetic matrix, 2015)
In all, about 5,500 compounds went through this assay and about 2,000 (36%) were called active. Roughly 18% stayed inconclusive and do not appear here. Cut-off read from the data, not from the text of the source: active = normalized growth mostly below about 0.91 (no sharp cut-off); inconclusive = no clear call, values can overlap the other calls; inactive = mostly above about 0.92. The list shows a part of the results.

Assay: chemical genetic growth profiling, strain panel (AID 1159580);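 note: tested at 20 µM; growth read once vehicle control cultures reached saturation at 30 °C; 1 = growth at the plate median or of vehicle wells; lower values mean less growth of the strain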
Conditions: growth OD

Measured: normalized growth

CC[C@@]1(O)C[C@H](O[C@H]2C[C@H](N(C)C)[C@H](O)[C@H](C)O2)c2c(cc3c(c2O)C(=O)c2c(O)cccc2C3=O)[C@H]1C(=O)OC
active: S. cerevisiae deletion strains, locus YKL085W, strain MDH1 (second series), stronger effect = lower value 0.914 | S. cerevisiae deletion strains, locus YKL085W, strain MDH1, stronger effect = lower value 0.914 | S. cerevisiae deletion strains, locus YKL160W, strain elf1, stronger effect = lower value 0.873 | S. cerevisiae deletion strains, locus YKL190W, strain CNB1, stronger effect = lower value 0.876 | S. cerevisiae deletion strains, locus YKR001C, strain vps1, stronger effect = lower value 0.639 | S. cerevisiae deletion strains, locus YLL001W, strain dnm1, stronger effect = lower value 0.869 | S. cerevisiae deletion strains, locus YLL026W, stronger effect = lower value 0.908 | S. cerevisiae deletion strains, locus YLR027C, strain aat2, stronger effect = lower value 0.877 | S. cerevisiae deletion strains, locus YLR039C, strain RIC1, stronger effect = lower value 0.491 | S. cerevisiae deletion strains, locus YLR058C, strain SHM2, stronger effect = lower value 0.89 | S. cerevisiae deletion strains, locus YLR102C, strain apc9, stronger effect = lower value 0.901 | S. cerevisiae deletion strains, locus YLR221C, strain rsa3, stronger effect = lower value 0.855 | S. cerevisiae deletion strains, locus YLR262C, strain YPT6 (second series), stronger effect = lower value 0.649 | S. cerevisiae deletion strains, locus YLR262C, strain YPT6, stronger effect = lower value 0.462 | S. cerevisiae deletion strains, locus YLR268W, strain sec22, stronger effect = lower value 0.691 | S. cerevisiae deletion strains, locus YLR320W, strain mms22, stronger effect = lower value 0.245 | S. cerevisiae deletion strains, locus YLR330W, strain CHS5, stronger effect = lower value 0.873 | S. cerevisiae deletion strains, locus YLR342W, strain FKS1 (second series), stronger effect = lower value 0.769 | S. cerevisiae deletion strains, locus YLR342W, strain FKS1, stronger effect = lower value 0.862 | S. cerevisiae deletion strains, locus YLR370C, strain arc18, stronger effect = lower value 0.899 | S. cerevisiae deletion strains, locus YLR371W, strain rom2, stronger effect = lower value 0.846 | S. cerevisiae deletion strains, locus YLR418C, strain cdc73, stronger effect = lower value 0.69 | S. cerevisiae deletion strains, locus YML032C, strain rad52, stronger effect = lower value 0.241 | S. cerevisiae deletion strains, locus YML120C, strain ndi1, stronger effect = lower value 0.912 | S. cerevisiae deletion strains, locus YML124C, strain tub3, stronger effect = lower value 0.9 | S. cerevisiae deletion strains, locus YMR058W, strain fet3, stronger effect = lower value 0.818 | S. cerevisiae deletion strains, locus YMR078C, strain ctf18, stronger effect = lower value 0.724 | S. cerevisiae deletion strains, locus YMR129W, stronger effect = lower value 0.921 | S. cerevisiae deletion strains, locus YMR205C, strain PFK2, stronger effect = lower value 0.779 | S. cerevisiae deletion strains, locus YMR223W, strain ubp8, stronger effect = lower value 0.838 | S. cerevisiae deletion strains, locus YMR231W, strain pep5, stronger effect = lower value 0.918 | S. cerevisiae deletion strains, locus YNL067W, strain RPL9B, stronger effect = lower value 0.824 | S. cerevisiae deletion strains, locus YNL071W, strain lat1, stronger effect = lower value 0.815 | S. cerevisiae deletion strains, locus YNL209W, strain ssb2, stronger effect = lower value 0.871 | S. cerevisiae deletion strains, locus YNL233W, strain BNI4, stronger effect = lower value 0.861 | S. cerevisiae deletion strains, locus YNL248C, strain rpa49, stronger effect = lower value 0.309 | S. cerevisiae deletion strains, locus YNL250W, strain rad50, stronger effect = lower value 0.559 | S. cerevisiae deletion strains, locus YNL271C, strain bni1, stronger effect = lower value 0.916 | S. cerevisiae deletion strains, locus YNL298W, strain CLA4, stronger effect = lower value 0.898 | S. cerevisiae deletion strains, locus YNL307C, strain MCK1, stronger effect = lower value 0.864 | S. cerevisiae deletion strains, locus YNL322C, strain KRE1, stronger effect = lower value 0.893 | S. cerevisiae deletion strains, locus YNR052C, strain pop2, stronger effect = lower value 0.65 | S. cerevisiae deletion strains, locus YOL006C, strain TOP1, stronger effect = lower value 0.198 | S. cerevisiae deletion strains, locus YOL147C, strain pex11, stronger effect = lower value 0.837 | S. cerevisiae deletion strains, locus YOR069W, strain VPS5, stronger effect = lower value 0.895 | S. cerevisiae deletion strains, locus YOR070C, strain gyp1, stronger effect = lower value 0.898 | S. cerevisiae deletion strains, locus YOR083W, strain WHI5, stronger effect = lower value 0.81 | S. cerevisiae deletion strains, locus YOR106W, strain vam3, stronger effect = lower value 0.672 | S. cerevisiae deletion strains, locus YOR136W, strain idh2, stronger effect = lower value 0.894 | S. cerevisiae deletion strains, locus YOR144C, strain elg1, stronger effect = lower value 0.857 | S. cerevisiae deletion strains, locus YOR184W, strain ser1, stronger effect = lower value 0.591 | S. cerevisiae deletion strains, locus YOR265W, strain rbl2, stronger effect = lower value 0.917 | S. cerevisiae deletion strains, locus YOR270C, strain vph1, stronger effect = lower value 0.39 | S. cerevisiae deletion strains, locus YOR316C, strain cot1, stronger effect = lower value 0.915 | S. cerevisiae deletion strains, locus YPL051W, strain arl3, stronger effect = lower value 0.785 | S. cerevisiae deletion strains, locus YPL055C, strain LGE1, stronger effect = lower value 0.744 | S. cerevisiae deletion strains, locus YPL240C, strain hsp82, stronger effect = lower value 0.92 | S. cerevisiae deletion strains, locus YPL241C, strain CIN2, stronger effect = lower value 0.929 | S. cerevisiae deletion strains, locus YPR119W, strain clb2, stronger effect = lower value 0.901 | S. cerevisiae deletion strains, locus YPR163C, strain tif3, stronger effect = lower value 0.783 | S. cerevisiae deletion strains, locus YPR167C, strain met16, stronger effect = lower value 0.882 | S. cerevisiae deletion strains, strain wtn01, stronger effect = lower value 0.759 | S. cerevisiae strains, strain wild type, stronger effect = lower value 0.841
inactive: S. cerevisiae deletion strains, locus YKL068W, stronger effect = lower value 0.965 | S. cerevisiae deletion strains, locus YKR026C, strain gcn3, stronger effect = lower value 0.945 | S. cerevisiae deletion strains, locus YKR091W, strain srl3, stronger effect = lower value 0.945 | S. cerevisiae deletion strains, locus YLL041C, strain sdh2, stronger effect = lower value 0.944 | S. cerevisiae deletion strains, locus YLR113W, strain HOG1, stronger effect = lower value 1.02 | S. cerevisiae deletion strains, locus YLR258W, strain gsy2, stronger effect = lower value 0.929 | S. cerevisiae deletion strains, locus YLR357W, strain rsc2, stronger effect = lower value 0.939 | S. cerevisiae deletion strains, locus YLR384C, strain iki3, stronger effect = lower value 0.93 | S. cerevisiae deletion strains, locus YML016C, strain PPZ1, stronger effect = lower value 0.929 | S. cerevisiae deletion strains, locus YMR125W, strain sto1, stronger effect = lower value 1.05 | S. cerevisiae deletion strains, locus YMR263W, strain SAP30, stronger effect = lower value 0.92 | S. cerevisiae deletion strains, locus YMR307W, strain GAS1, stronger effect = lower value 0.601 | S. cerevisiae deletion strains, locus YNL153C, strain GIM3, stronger effect = lower value 0.94 | S. cerevisiae deletion strains, locus YNL183C, strain NPR1, stronger effect = lower value 0.926 | S. cerevisiae deletion strains, locus YNL322C, strain KRE1 (second series), stronger effect = lower value 0.922 | S. cerevisiae deletion strains, locus YNR049C, strain mso1, stronger effect = lower value 0.946 | S. cerevisiae deletion strains, locus YOL012C, strain htz1 0.351 | S. cerevisiae deletion strains, locus YOR001W, strain rrp6, stronger effect = lower value 0.934 | S. cerevisiae deletion strains, locus YOR061W, strain CKA2, stronger effect = lower value 0.89 | S. cerevisiae deletion strains, locus YOR080W, strain dia2, stronger effect = lower value 0.97 | S. cerevisiae deletion strains, locus YOR231W, strain MKK1, stronger effect = lower value 0.994 | S. cerevisiae deletion strains, locus YOR290C, strain snf2, stronger effect = lower value 0.932 | S. cerevisiae deletion strains, locus YPL078C, strain atp4, stronger effect = lower value 0.961 | S. cerevisiae deletion strains, locus YPL106C, strain sse1, stronger effect = lower value 1.04 | S. cerevisiae deletion strains, locus YPL256C, strain CLN2, stronger effect = lower value 0.963 | S. cerevisiae deletion strains, locus YPR141C, strain kar3, stronger effect = lower value 0.935
